# In PubChem BioAssay (EPA / NIEHS):
# Results filed as inconclusive are left out. Active and inactive are the calls of the source. How the source made its calls: active means hit-call score of the fitted dose curve at least 0.9, where 1 is the maximum; inconclusive means response in the unintended direction; inactive means score below 0.9.
# Test system: guinea pig Histamine Receptor (H2), gene 100729734
# Test: NVS_GPCR_gH2: NovaScreen (NVS) G Protein-Coupled Receptor Assay for guinea pig Histamine Receptor (H2) (AID 2283342)
# Method in brief: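 Radioligand displacement on guinea pig striatal membranes, 1 h after dosing, filter-based scintillation counting; loss of signal versus DMSO. Single-point screen at 25 uM in duplicate, then concentration-response up to 50 uM.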
SMILES,AC50,outcome
CCCCCCCCN(C)CCCCCCCC,14.5 µM (active),–
COc1cc(C(=O)NC2CCN(C)CC2)ccc1Nc1ncc2c(n1)N(C1CCCC1)CC(F)(F)C(=O)N2C,4.77 µM (active),–
Cc1cc(F)ccc1-c1cc(N2CC[C@@H](O)[C@H]2CO)ncc1N(C)C(=O)C(C)(C)c1cc(C(F)(F)F)cc(C(F)(F)F)c1,–,inactive
CCCCCCCCCCCC[N+](C)(C)C,19.6 µM (active),–
COc1ccc2cc(S(=O)(=O)N[C@H](CC(=O)N[C@H](Cc3ccc(CN4[C@H](C)CCC[C@@H]4C)cc3)C(=O)N(C)C(C)C)c3ccc4c(c3)OCO4)ccc2c1,20.5 µM (active),–
CN(C)c1ccc(C(=C2C=CC(=[N+](C)C)C=C2)c2ccc(N(C)C)cc2)cc1,0.827 µM (active),–
Clc1cc(Cl)c2c(c1)N=C1CCCCCN1C2,1.85 µM (active),–
NCc1cccc(C2CCN(C(=O)c3ccc(C#Cc4ccccc4F)o3)CC2)c1,12 µM (active),–
CCN(CC)C(=O)c1cc(S(=O)(=O)Cc2ccccc2)c(N2CCC(c3ccccc3)CC2)cc1N(CC)CCN(C)C,2.84 µM (active),–
Cc1occc1C(=O)Nc1ccc(C(=O)N2CCC(F)(F)/C(=C\C(=O)N3CCC(N4CCCCC4)CC3)c3ccccc32)cc1,–,inactive
COc1cccc([C@H](O)C2CCN(CCc3ccc(F)cc3)CC2)c1OC,13.1 µM (active),–
O=C1c2ccccc2C(=O)N1CCc1noc(-c2ccc(CN3CCCCCC3)s2)n1,8.06 µM (active),–
CCOC(=O)O[C@H](C)OC(=O)c1ccc2c(c1)cc(C(=O)NC1CCN(C(C)C)CC1)n2Cc1cc(-c2ccc(Cl)s2)on1,13.3 µM (active),–
CN(C)C(=O)C1(N2CCCCC2)CCN(CC[C@@]2(c3ccc(Cl)c(Cl)c3)CN(C(=O)c3ccccc3)CCO2)CC1,1.08 µM (active),–
c1ccc(C[n+]2cccc3ccccc32)cc1,25 µM (active),–
CCN(Cc1cccnc1)C(=O)c1cccc(Cl)c1[C@]1(C)C(=O)N(Cc2ccc(OC)cc2OC)c2ccc(Cl)cc21,1.12 µM (active),–

# Test system: NCBI gene 100848466
# Test: NVS_NR_bPR: NovaScreen (NVS) Nuclear Receptor Binding Assay for bovine Progextron Receptor (PR) (AID 2283343);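 on AC50: actives lower bound radioligand signal below DMSO meaning displacement of the label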
# Method in brief: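 Bovine uterine membrane preparation; radioligand displacement read by scintillation counting 18 h after dosing. Primary screen single concentration, 25 uM, in duplicate; actives followed up in concentration series. Signal loss versus DMSO baseline.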
SMILES,AC50,outcome
C[C@]12CC[C@@H]3c4ccc(O)cc4CC[C@H]3[C@@H]1CC[C@H]2O,0.0988 µM (active),–
Cc1cc(F)ccc1-c1cc(N2CC[C@@H](O)[C@H]2CO)ncc1N(C)C(=O)C(C)(C)c1cc(C(F)(F)F)cc(C(F)(F)F)c1,11.3 µM (active),–
Cc1c2ccccc2c(C)c2c1ccc1ccccc12,9.4 µM (active),–
CN(C)c1ccc(C(=C2C=CC(=[N+](C)C)C=C2)c2ccc(N(C)C)cc2)cc1,4.43 µM (active),–
CCCCOC(=O)c1ccc(O)cc1,–,inactive
Cc1ccc2oc(CN(Cc3ccccc3)C(=O)Nc3c(F)cc(F)cc3F)c(-c3ccc(Cl)cc3)c2c1,–,inactive
CCCCCCCCOC(=O)c1cc(O)c(O)c(O)c1,–,inactive
CN(C[C@@H](CC[N+]12CCC(C3CCCCC3)(CC1)CC2)c1ccc(Cl)c(Cl)c1)C(=O)c1cc(C(F)(F)F)cc(C(F)(F)F)c1,41.5 µM (active),–
CC/C(=C(/CC)c1ccc(O)cc1)c1ccc(O)cc1,9.68 µM (active),–
CCN(Cc1cccnc1)C(=O)c1cccc(Cl)c1[C@]1(C)C(=O)N(Cc2ccc(OC)cc2OC)c2ccc(Cl)cc21,2.77 µM (active),–
